Data as given in PubChem BioAssay (Tox21).
Inconclusive results are not listed. Activity calls are given as the source filed them. Unless noted, calls follow the shape of the dose curve; as a rule, active = well fitted curve in the direction sought with a large enough effect in the repeat runs; inconclusive = weak or mixed curves; inactive = no such curve, though single readings can be large; an effect the other way counts as inactive or inconclusive.

What was measured:
[1] = qHTS assay to identify small molecule antagonists of the estrogen receptor alpha (ER-alpha) signaling pathway using the BG1 cell line in the presence of 0.1 nM 17-beta-estradiol - cell viability counter screen (AID 1259241); also: nearly all actives have a fitted effect of over 40% in size; also: potency is read from the fitted curve at half-maximal effect
Summary of the method: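 Measures cytotoxicity alongside the ER-alpha antagonist readout: VM7Luc4E2 cells, charcoal-stripped serum, 0.1 nM 17beta-estradiol final, 22 hr compound incubation at 37C, CellTiter-Fluor fluorescence.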

[2] = qHTS assay to identify small molecule antagonists of the androgen receptor (AR) signaling pathway using the MDA cell line in the presence of 0.5 nM R1881 - cell viability counter screen (AID 1259242); also: nearly all actives have a fitted effect of over 45% in size; also: potency is read from the fitted curve at half-maximal effect
Summary of the method: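 Live-cell protease activity was measured by CellTiter-Fluor fluorescence after 30 min. Before that, MDA-kb2 MMTV-luciferase cells had 16 hr at 37C without CO2, exposed to test compounds and 0.5 nM R1881 final.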

[3] = qHTS assay to identify small molecule HDAC inhibitors (AID 1259364); also: nearly all actives have a fitted effect of over 45% in size; also: potency is read from the fitted curve at half-maximal effect
Summary of the method: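 Luminescence read after 30 min room-temperature HDAC-Glo incubation measures cellular class I/II HDAC activity. Compounds were applied for 2 hr at 37 C to HCT-116 wild-type cells seeded the day before.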

[4] = qHTS assay to identify small molecule HDAC inhibitors - cell viability counter screen (AID 1259365); also: nearly all actives have a fitted effect of over 50% in size; also: potency is read from the fitted curve at half-maximal effect
Summary of the method: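 Following a 2hr exposure of overnight-plated wild-type HCT-116 cells to DMSO-delivered compounds, CellTiter-Glo was added and luminescence recorded after 30min at room temperature.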

[5] = qHTS assay to identify small molecule agonists of the sonic hedgehog signaling (Shh) pathway - cell viability counter screen (AID 1259366); also: nearly all actives have a fitted effect of over 50% in size; also: potency is read from the fitted curve at half-maximal effect
Summary of the method: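 After a 4hr attachment at 37C, NIH/3T3 cells bearing an integrated Gli1-driven luciferase reporter were dosed with compounds. Treatment lasted 24hr, with the final hour including CellTiter-Fluor for a fluorescence viability measurement.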

[6] = qHTS assay to identify small molecule antagonists of the sonic hedgehog signaling (Shh) pathway - cell viability counter screen (AID 1259367); also: nearly all actives have a fitted effect of over 55% in size; also: potency is read from the fitted curve at half-maximal effect
Summary of the method: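 Tox21 library chemicals were tested on a Gli1-Luc NIH/3T3 clone (2,000 cells/well) stimulated by conditioned medium; viability was quantified as fluorescence from CellTiter-Fluor reagent added at 23 hr.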

[7] = qHTS assay to identify small molecule agonists of the sonic hedgehog signaling (Shh) pathway (AID 1259368; calls by dose curve;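 also: NIH/3T3-derived 3T3Gli1-Luc cells carrying a stable Gli1-driven firefly luciferase reporter; series mostly up to about 92 µM; nearly all actives have a fitted effect of over 15% in size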)
Summary of the method: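 Luminescence was read after 30 min at room temperature with luciferase reagent. Before that, 3T3Gli1-Luc cells (NIH/3T3 clone, stable Gli1-Luc reporter; 2,000/well) were exposed to compounds for 24 hr at 37C, 5% CO2, compounds being added 4 hr post-plating.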

[8] = qHTS assay to identify small molecule antagonists of the sonic hedgehog signaling (Shh) pathway (AID 1259369; calls by dose curve; also: nearly all actives have a fitted effect of over 45% in size; also: potency is read from the fitted curve at half-maximal effect)
Summary of the method: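 Antagonist mode: compound added to 3T3 Gli1-Luc cells followed by conditioned-medium stimulation, 24 h at 37 C, 5% CO2. Inhibition taken as loss of Gli1-driven luciferase luminescence.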

[9] = biological target: Estrogen receptor beta (Homo sapiens) (UniProt Q92731); experiment: qHTS assay to identify small molecule agonists of the estrogen receptor beta (ER-beta) signaling pathway (AID 1259377; active = well fitted activation curve with a large enough effect in the signal ratio in the repeat runs, not every such curve was filed as active; the % refers to the signal ratio)
Summary of the method: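 In HEK293T cells bearing a UAS-beta-lactamase reporter under ER-beta control, DMSO-delivered compounds were incubated for 16 hr at 37C. Activity was detected as fluorescence 2 hours after LiveBLAzer B/G FRET substrate addition.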

[10] = biological target: Estrogen receptor beta (Homo sapiens) (UniProt Q92731); experiment: qHTS assay to identify small molecule antagonists of the estrogen receptor beta (ER-beta) signaling pathway (AID 1259378; active = well fitted inhibition curve with a large enough effect in the signal ratio in the repeat runs, not every such curve was filed as active; the % refers to the signal ratio)
Summary of the method: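 ER-beta-UAS-bla HEK293T cells in 2% charcoal-stripped FBS medium treated with compound plus 1nM final 17-beta-estradiol for 16 hr at 37C. Beta-lactamase reporter read by FRET substrate fluorescence after 2 hours at room temperature.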

[11] = qHTS assay to identify small molecule agonists of the androgen receptor (AR) signaling pathway in the presence of an antagonist - cell viability counter screen (AID 1259379); also: nearly all actives have a fitted effect of over 25% in size; also: potency is read from the fitted curve at half-maximal effect
Summary of the method: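 Cytotoxicity counter-screen run in the same wells as the nilutamide-challenged (3.0 µM final) AR agonist assay in MDA-kb2 cells. Compounds tested at 15 concentrations for 16 h, 37 °C without CO2; CellTiter-Fluor fluorescence read.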

[12] = qHTS assay to identify small molecule antagonists of the estrogen receptor beta (ER-beta) signaling pathway - cell viability counter screen (AID 1259382); also: nearly all actives have a fitted effect of over 55% in size; also: potency is read from the fitted curve at half-maximal effect
Summary of the method: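 Cytotoxicity was measured in the same wells by CellTiter-Glo luminescence after 30 min at room temperature. Cells were ER-beta-bla HEK293T in charcoal-stripped serum, given compound together with 1 nM E2 and incubated 16 h at 37C.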

[13] = qHTS assay to identify small molecule agonists or antagonists of the thyroid stimulating hormone receptor (TSHR) signaling pathway - wild type cell line counter screen (AID 1259384; calls by dose curve)
Summary of the method: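 Wild-type Hek293 cells, 800/well, 18 h at 37C, then compound with Ro20-1724 for 30 min RT. cAMP by HTRF (cAMP-d2/anti-cAMP cryptate), 1 h RT, fluorescence read. 15 concentrations, triplicates.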

[14] = biological target: Estrogen receptor (Homo sapiens) (UniProt P03372); experiment: qHTS assay to identify small molecule antagonists of the estrogen receptor alpha (ER-alpha) signaling pathway using the BG1 cell line in the presence of 0.1 nM 17-beta-estradiol (AID 1259244); also: nearly all actives have a fitted effect of over 50% in size; also: potency is read from the fitted curve at half-maximal effect
Summary of the method: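 Luciferase luminescence (ONE-Glo, 30 min at room temperature) was read after 22 hr at 37C exposure to compounds plus 17beta-estradiol at 0.1 nM final. Cells were VM7Luc4E2 with endogenous ER-alpha and an ERE-driven luciferase, pre-cultured 5 days in hormone-depleted medium.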

[15] = qHTS assay to identify small molecule agonists of the estrogen receptor beta (ER-beta) signaling pathway - cell viability counter screen (AID 1259380); also: nearly all actives have a fitted effect of over 30% in size; also: potency is read from the fitted curve at half-maximal effect
Summary of the method: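 Cell viability counter screen: CellTiter-Glo luminescence (30 min, room temperature) measured in the same wells as the beta-lactamase readout, after 16 hr compound exposure at 37C of ER-beta-bla HEK293T cells in 2% charcoal-stripped FBS medium.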

[16] = biological target: Estrogen receptor (Homo sapiens) (UniProt P03372); experiment: qHTS assay to identify small molecule agonists of the estrogen receptor alpha (ER-alpha) signaling pathway in the presence of an antagonist (AID 1259383; calls by dose curve; also: top concentration of the series differs between compounds; nearly all actives have a fitted effect of over 15% in size)
Summary of the method: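 Agonist-mode confirmation run in the presence of 10.0nM (final) ICI-182,780 antagonist. The reporter was ERE-driven luciferase in VM7Luc4E2 cells, grown in charcoal-stripped serum. Cells were exposed to 15-concentration compound series for 22hr, then ONE-Glo luminescence was read.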

[17] = biological target: Thyrotropin receptor (Homo sapiens) (UniProt P16473); experiment: qHTS assay to identify small molecule antagonists of the thyroid stimulating hormone receptor (TSHR) signaling pathway (AID 1259385; calls by dose curve; also: nearly all actives have a fitted effect of over 20% in size)
Summary of the method: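 TSHR-HEK293 cells (800/well) plated 18 h, then compounds with Ro20-1724 and TSH at 1.5 ng/mL final, 30 min at room temperature. cAMP quantified by HTRF (cAMP-d2/anti-cAMP-cryptate, 1 h); 15 concentrations in triplicate.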

[18] = qHTS assay to identify small molecule phospholipidosis (PLD) inducers (AID 1259344; active = well fitted curve in the direction sought with a large enough effect; an effect the other way counts as inactive or inconclusive)
Summary of the method: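 Image-based: LipidTOX Red pit count/intensity per well and per cell; HepG2, 24 h compound at 37 C, PFA fixation, Hoechst counterstain.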

[19] = biological target: Androgen receptor (Homo sapiens) (UniProt P10275); experiment: qHTS assay to identify small molecule agonists of the androgen receptor (AR) signaling pathway in the presence of an antagonist (AID 1259381; calls by dose curve; also: nearly all actives have a fitted effect of over 15% in size)
Summary of the method: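 Agonist-mode confirmation run against 3.0 uM final nilutamide: compounds titrated at 15 concentrations onto MDA-kb2 MMTV-luciferase reporter cells. Luminescence measured with ONE-Glo following 16 hr incubation, 37C, 0% CO2.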

[20] = biological target: Androgen receptor (Homo sapiens) (UniProt P10275); experiment: qHTS assay to identify small molecule antagonists of the androgen receptor (AR) signaling pathway using the MDA cell line in the presence of 0.5 nM R1881 (AID 1259243); also: nearly all actives have a fitted effect of over 50% in size; also: potency is read from the fitted curve at half-maximal effect
Summary of the method: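 Luminescent reporter readout (ONE-Glo, 30 min, room temperature) after 16 hr co-treatment of MDA-kb2 cells with test compounds and 0.5 nM R1881 final, at 37C without CO2. The MMTV-driven luciferase responds to both AR and GR.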

Measured: Potency

Estrogen receptor (Homo sapiens), sequence (P03372 whole entry, looked up): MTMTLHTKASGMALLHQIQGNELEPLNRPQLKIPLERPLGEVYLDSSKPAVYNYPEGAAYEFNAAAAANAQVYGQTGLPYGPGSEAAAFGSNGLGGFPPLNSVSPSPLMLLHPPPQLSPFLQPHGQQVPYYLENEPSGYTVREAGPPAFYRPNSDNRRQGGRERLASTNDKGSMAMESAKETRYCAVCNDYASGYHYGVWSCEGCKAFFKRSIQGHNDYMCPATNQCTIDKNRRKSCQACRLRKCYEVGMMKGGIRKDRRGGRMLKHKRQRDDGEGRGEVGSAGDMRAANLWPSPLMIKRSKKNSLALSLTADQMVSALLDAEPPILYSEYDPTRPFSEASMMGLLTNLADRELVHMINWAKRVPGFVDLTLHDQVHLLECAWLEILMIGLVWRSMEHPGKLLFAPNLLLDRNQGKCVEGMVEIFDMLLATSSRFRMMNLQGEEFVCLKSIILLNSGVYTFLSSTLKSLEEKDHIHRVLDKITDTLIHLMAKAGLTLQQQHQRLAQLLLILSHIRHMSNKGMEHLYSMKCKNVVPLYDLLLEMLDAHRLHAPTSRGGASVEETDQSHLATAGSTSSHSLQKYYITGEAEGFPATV
Androgen receptor (Homo sapiens), sequence (P10275 whole entry, looked up): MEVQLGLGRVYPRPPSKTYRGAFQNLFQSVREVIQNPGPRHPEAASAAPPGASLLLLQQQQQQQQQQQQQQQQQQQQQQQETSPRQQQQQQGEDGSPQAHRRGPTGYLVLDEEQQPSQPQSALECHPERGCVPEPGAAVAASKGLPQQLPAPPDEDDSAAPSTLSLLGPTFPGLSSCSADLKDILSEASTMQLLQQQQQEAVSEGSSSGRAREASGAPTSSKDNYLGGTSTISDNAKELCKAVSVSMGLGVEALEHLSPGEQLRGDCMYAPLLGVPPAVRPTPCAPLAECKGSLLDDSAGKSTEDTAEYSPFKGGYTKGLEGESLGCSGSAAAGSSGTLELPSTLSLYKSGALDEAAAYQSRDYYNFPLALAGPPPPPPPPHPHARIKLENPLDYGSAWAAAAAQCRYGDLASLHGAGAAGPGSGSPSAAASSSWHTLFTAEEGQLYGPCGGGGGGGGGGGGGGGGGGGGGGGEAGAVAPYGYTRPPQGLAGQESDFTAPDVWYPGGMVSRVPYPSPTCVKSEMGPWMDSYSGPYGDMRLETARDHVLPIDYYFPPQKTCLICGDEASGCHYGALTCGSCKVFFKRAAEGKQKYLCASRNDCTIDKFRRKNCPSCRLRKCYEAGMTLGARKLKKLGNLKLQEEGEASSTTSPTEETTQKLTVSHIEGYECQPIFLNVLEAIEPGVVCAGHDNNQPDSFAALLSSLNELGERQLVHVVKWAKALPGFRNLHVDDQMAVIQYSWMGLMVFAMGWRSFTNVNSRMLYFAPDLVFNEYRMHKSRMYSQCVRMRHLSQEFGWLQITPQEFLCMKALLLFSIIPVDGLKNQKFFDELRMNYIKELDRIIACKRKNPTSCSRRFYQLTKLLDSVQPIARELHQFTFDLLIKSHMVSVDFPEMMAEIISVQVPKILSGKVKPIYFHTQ
Estrogen receptor beta (Homo sapiens), sequence (Q92731 whole entry, looked up): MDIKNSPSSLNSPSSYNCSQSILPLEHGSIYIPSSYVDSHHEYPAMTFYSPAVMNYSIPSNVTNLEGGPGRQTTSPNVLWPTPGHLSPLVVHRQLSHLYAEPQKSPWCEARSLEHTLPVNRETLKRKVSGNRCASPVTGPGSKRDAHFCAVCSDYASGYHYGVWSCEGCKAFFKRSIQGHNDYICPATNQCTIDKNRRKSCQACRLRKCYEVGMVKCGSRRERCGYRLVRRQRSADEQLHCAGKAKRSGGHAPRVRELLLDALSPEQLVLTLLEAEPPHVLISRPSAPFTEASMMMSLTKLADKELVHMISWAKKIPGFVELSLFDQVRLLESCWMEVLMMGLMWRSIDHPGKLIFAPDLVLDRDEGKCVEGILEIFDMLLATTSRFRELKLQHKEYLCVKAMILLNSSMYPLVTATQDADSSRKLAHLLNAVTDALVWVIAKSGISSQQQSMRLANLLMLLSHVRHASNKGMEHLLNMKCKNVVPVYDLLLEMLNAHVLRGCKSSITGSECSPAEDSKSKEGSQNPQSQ
Thyrotropin receptor (Homo sapiens), sequence (P16473 whole entry, looked up): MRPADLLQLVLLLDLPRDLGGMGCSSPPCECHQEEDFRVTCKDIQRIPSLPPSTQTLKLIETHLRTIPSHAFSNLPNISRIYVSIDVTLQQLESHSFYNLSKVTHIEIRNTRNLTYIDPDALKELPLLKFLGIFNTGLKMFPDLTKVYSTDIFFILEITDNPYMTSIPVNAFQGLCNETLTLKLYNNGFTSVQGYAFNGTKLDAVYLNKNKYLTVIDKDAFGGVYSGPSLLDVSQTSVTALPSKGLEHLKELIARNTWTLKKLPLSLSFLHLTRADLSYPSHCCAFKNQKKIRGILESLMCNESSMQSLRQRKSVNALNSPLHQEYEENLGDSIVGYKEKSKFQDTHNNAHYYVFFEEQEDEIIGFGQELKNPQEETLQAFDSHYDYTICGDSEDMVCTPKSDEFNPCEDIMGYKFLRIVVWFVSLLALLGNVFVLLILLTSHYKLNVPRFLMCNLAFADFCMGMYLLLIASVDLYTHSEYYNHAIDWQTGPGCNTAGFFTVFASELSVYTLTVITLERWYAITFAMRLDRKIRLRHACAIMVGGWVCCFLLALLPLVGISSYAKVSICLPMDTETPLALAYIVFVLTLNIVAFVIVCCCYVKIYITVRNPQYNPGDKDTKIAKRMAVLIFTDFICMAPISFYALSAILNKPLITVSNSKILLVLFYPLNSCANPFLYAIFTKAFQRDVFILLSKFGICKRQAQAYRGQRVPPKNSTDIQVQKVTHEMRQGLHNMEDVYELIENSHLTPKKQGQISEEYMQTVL

CCCCN(CCCC)C(=O)N(CCCC)CCCC
not listed: [14] | [15] | [16] | [17] | [18] | [19] | [20]
inactive: all other assays above

NNc1nc(-c2ccccc2)cs1
active: [15] 25 µM
not listed: [3] | [10] | [11] | [12] | [17] | [18] | [19] | [20]
inactive: all other assays above

CC(C)CCCCCCCCCCCCCCC(=O)O
active: [15] 54.5 µM
not listed: [12] | [13] | [14] | [16] | [17] | [18] | [19] | [20]
inactive: all other assays above

CN(C)c1ccc(SC#N)cc1
active: [8] 48.6 µM | [15] 54.5 µM
inactive: [1] | [2] | [14] | [3] | [4] | [7] | [9] | [13] | [17]

CCCCC(CC)COC(=O)c1ccccc1C(=O)O (configuration not stated)
inactive: [1] | [2] | [18] | [3] | [4] | [6] | [7] | [11] | [13]

C[n+]1ccn(Cc2ccccc2)c1
not listed: [11] | [14] | [16] | [18] | [19] | [20]
inactive: all other assays above

CCCC1O[C@@H]2C[C@H]3[C@@H]4CCC5=CC(=O)C=C[C@]5(C)[C@H]4[C@@H](O)C[C@]3(C)[C@]2(C(=O)CO)O1 (some centres not stated)
inactive: [1] | [2] | [18] | [3] | [4] | [7] | [9] | [11] | [12]
active: [6] 38.6 µM | [8] 7.7 µM

CCCCCCCCCCCCCCCS(=O)(=O)Oc1ccccc1
not listed: [5] | [16] | [18] | [19] | [20]
inactive: all other assays above

N#CC1(c2ccc(F)cc2)CCC(=O)CC1
not listed: [2] | [16] | [18] | [20]
inactive: all other assays above

CC(=O)OCC(C)OC(C)=O (configuration not stated)
active: [8] 68.6 µM
not listed: [2] | [18] | [19] | [20]
inactive: all other assays above

Cc1cc(N)c(S(=O)(=O)O)cc1Cl
not listed: [5] | [14] | [16] | [18] | [19] | [20]
inactive: all other assays above

O=C(OCC(COC(=O)c1ccccc1)(COC(=O)c1ccccc1)COC(=O)c1ccccc1)c1ccccc1
not listed: [5] | [10] | [12] | [14] | [16] | [18] | [19] | [20]
inactive: all other assays above

Cc1oc(-c2ccccc2)nc1CCC(=O)c1ccc(CC2SC(=O)NC2=O)cc1 (configuration not stated)
inactive: [1] | [2] | [3] | [4] | [7] | [8] | [13] | [17]
active: [15] 6.68 µM

Clc1ccc2nsnc2c1NC1=NCCN1
not listed: [2]
inactive: all other assays above

CNc1ccc(O)cc1
active: [1] 21.6 µM | [2] 61 µM | [4] 48.5 µM | [5] 12.2 µM | [6] 15.3 µM | [11] 61 µM | [15] 30.6 µM | [12] 61 µM
inactive: [7]

CCC(C)Nc1ccc(NC(C)CC)cc1 (configuration not stated)
inactive: [3] | [7] | [19]
active: [1] 9.88 µM | [20] 1.57 µM | [14] 2.48 µM | [4] 24.8 µM | [5] 11.1 µM | [6] 19.7 µM | [8] 3.93 µM | [11] 24.8 µM | [15] 3.93 µM | [12] 5.55 µM

Oc1ccc(N=Nc2ccccc2)cc1
inactive: [1] | [14] | [4] | [7] | [19] | [13] | [17]
active: [20] 31 µM | [3] 2.77 µM | [5] 27.7 µM | [8] 43.8 µM | [11] 24.7 µM
